Data as given in PubChem BioAssay.
Activity calls are given as the source filed them. Unless noted, no rule for the calls is given here.

What was measured:
[1] = system: Wnt5a (protein binding on small-molecule microarray); test: Wnt5a binders on small-molecule microarray, primary screen, biophysical, 635/667 nm fluorescence (AID 1142); settings: 635 nm fluorescence, higher = more signal;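 also: fluorescence read at 667 nm with signal to noise per printed feature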
[2] = cell viability in Huh7 cells, primary screen, cytotoxicity control for HCV replication inhibitor project, CellTiter-Glo luminescence, basal, 48 h (AID 1143); settings: Huh7 HCV replicon, higher = more signal, called active from +8 up or from −8 down;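 also: Huh7 hepatoma cells carrying a hepatitis C replication reporter with no stimulus; test concentration not given here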
[3] = P. aeruginosa biofilm formation inhibitors, primary screen, PAO1 strain, BacTiter-Glo luminescence, LB-PBS (AID 1144); settings: 12 h, higher = more signal
[4] = CREB reporter modulators without forskolin, primary screen, cell-based, PC12, CRE-LacZ reporter, unstimulated (AID 1145); settings: no forskolin, luminescence, 4.5 h, higher = more signal, called active from +8 up or from −8 down
[5] = CREB reporter modulators under forskolin, primary screen, cell-based, PC12, CRE-LacZ reporter, forskolin-stimulated (AID 1146); settings: luminescence, 4.5 h, higher = more signal, called active from +8 up or from −8 down;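 also: PC12 cells with 6xCRE LacZ reporter stimulated by forskolin 10 µM; beta-galactosidase reporter signal reflecting CREB driven transcription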
[6] = target: Streptavidin (Streptomyces avidinii) (UniProt P22629); test: streptavidin binders on small-molecule microarray, primary screen, artefact control for SMM compound annotation, biophysical, 635/667 nm fluorescence (AID 1147); settings: streptavidin binding, higher = more signal;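 also: signal reflects streptavidin binding to arrayed compounds as a control protein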
Sequence of Streptavidin (Streptomyces avidinii) (P22629 whole entry, looked up): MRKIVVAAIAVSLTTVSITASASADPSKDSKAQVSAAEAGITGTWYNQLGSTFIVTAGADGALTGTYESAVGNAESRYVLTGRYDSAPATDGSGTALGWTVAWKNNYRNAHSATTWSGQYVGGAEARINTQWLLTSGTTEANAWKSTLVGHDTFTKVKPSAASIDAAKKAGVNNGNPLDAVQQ

[7] = small-molecule binders of probe aInhba, primary screen, biochemical, small-molecule microarray, 635/667 nm fluorescence (AID 1148); settings: higher = more signal;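 also: score merges 667nm spot fluorescence with signal-to-noise for antibody binding to printed compounds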
Torsin-1A (Homo sapiens) [8] = target: Torsin-1A (Homo sapiens) (UniProt O14656); test: torsin A binders from cell lysate, primary screen, small-molecule microarray, wild-type, 635/667 nm (AID 1149); settings: COS7 hTOR1A-WT lysate, 635 nm fluorescence, higher = more signal
Sequence of Torsin-1A (Homo sapiens) (O14656 whole entry, looked up): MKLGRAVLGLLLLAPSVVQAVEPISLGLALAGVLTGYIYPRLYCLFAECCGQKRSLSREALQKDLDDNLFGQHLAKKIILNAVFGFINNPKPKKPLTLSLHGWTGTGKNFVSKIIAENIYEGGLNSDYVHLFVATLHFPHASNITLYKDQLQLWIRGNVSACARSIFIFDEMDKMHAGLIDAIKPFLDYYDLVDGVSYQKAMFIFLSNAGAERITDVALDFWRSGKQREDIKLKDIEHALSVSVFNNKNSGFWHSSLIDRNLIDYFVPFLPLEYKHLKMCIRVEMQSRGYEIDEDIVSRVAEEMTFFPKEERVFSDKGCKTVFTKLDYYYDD

Torsin-1A (Homo sapiens) [9] = target: Torsin-1A (Homo sapiens) (UniProt O14656); test: small-molecule binders of mutant TOR1A in lysate, primary screen, cell lysate, small-molecule microarray, COS7 lysate, 635/667 nm fluorescence (AID 1150); settings: COS7 hTOR1A mutant lysate, 635 nm fluorescence, higher = more signal;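 also: score pools 667 nm emission and signal to noise measuring lysate protein binding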
[10] = system: Sonic hedgehog protein (Shh); test: small-molecule binders of Shh protein, primary screen, biochemical, small-molecule microarray, 635/667 nm fluorescence (AID 1151); settings: small-molecule microarray binding, 635 nm fluorescence; higher = more signal;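 also: Shh protein binding to compounds spotted on small-molecule microarray slides; score combines spot fluorescence intensity with signal-to-noise across triplicate slides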
[11] = E. coli DRC41 culture turbidity changes, primary screen, E. coli filamentation inducer project, strain DRC41, OD650, 48 h (AID 1152);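 also: E. coli MC1000 strain DRC41 lacking acrAB efflux pump and sulA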; settings: E. coli DRC41 (acrAB sulA), higher = more signal, called active from +8 up or from −8 down
[12] = small-molecule binders of probe aLefty1, primary screen, biochemical, small-molecule microarray, 635/667 nm fluorescence (AID 1153); settings: higher = more signal;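 also: score merges spot fluorescence with signal-to-noise ratio from the scanned slide images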
[13] = PSAC antagonists in infected red cells, primary screen, cell-based, P. falciparum Indochina, OD700, 1 h (AID 1154); settings: P. falciparum Indochina infected RBC osmotic lysis, higher = more signal, called active from +8 up or from −8 down
[14] = PSAC antagonists in infected red cells, primary screen, cell-based, P. falciparum Indochina, OD700, 2 h (AID 1155);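 also: lysis reports solute entry through the parasite surface anion channel PSAC; channel blockers reduce lysis of infected cells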; settings: P. falciparum Indochina infected erythrocytes, osmotic lysis OD700; higher = more signal, called active from +8 up or from −8 down
[15] = osmotic lysis modulators in infected erythrocytes, primary screen, PSAC antagonist project, cell-based, P. falciparum Indochina, OD700, 3 h (AID 1156); settings: higher = more signal, called active from +8 up or from −8 down
[16] = PSAC antagonists in infected red cells, primary screen, cell-based, P. falciparum Indochina, OD700, 18 h (AID 1157); settings: P. falciparum Indochina infected erythrocytes, osmotic lysis OD700, 18 h; higher = more signal, called active from +8 up or from −8 down
[17] = modulators of S6 phosphorylation in cells, primary screen, cell-based, A549, cytoblot, luminescence, serum-stimulated (AID 1158); settings: A549 phospho-S6 cytoblot, 5 h, higher = more signal;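 also: serum-stimulated A549 lung adenocarcinoma cells; signal is phosphorylated S6 detected by cytoblot immunostaining with HRP secondary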
[18] = target: NADPH oxidase 2 (Homo sapiens) (UniProt P04839); test: NOX2-dependent H2O2 signal modulators, primary screen, NOX inhibitor project, cell-based, HEK293-NOX2, PMA-stimulated, Amplex Red fluorescence (AID 1159); settings: 45 min, higher = more signal, called active from +8 up or from −8 down; also: test concentration not given here
Sequence of NADPH oxidase 2 (Homo sapiens) (P04839 whole entry, looked up): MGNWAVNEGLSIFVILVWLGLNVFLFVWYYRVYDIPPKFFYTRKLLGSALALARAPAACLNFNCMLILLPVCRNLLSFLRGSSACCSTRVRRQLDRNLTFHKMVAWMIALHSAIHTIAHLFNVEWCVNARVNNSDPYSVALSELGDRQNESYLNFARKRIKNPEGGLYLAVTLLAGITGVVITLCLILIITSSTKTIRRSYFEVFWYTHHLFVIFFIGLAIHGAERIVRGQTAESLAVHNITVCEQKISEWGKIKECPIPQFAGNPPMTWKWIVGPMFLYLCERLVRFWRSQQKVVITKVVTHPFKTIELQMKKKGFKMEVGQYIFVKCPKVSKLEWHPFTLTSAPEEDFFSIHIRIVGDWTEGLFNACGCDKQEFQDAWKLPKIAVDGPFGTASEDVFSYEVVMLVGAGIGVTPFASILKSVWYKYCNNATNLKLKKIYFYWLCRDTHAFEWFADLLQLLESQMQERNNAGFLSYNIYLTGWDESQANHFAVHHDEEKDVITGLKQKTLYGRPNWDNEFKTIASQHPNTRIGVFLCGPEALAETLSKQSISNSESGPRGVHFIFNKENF

[19] = target: NADPH oxidase 4 (Homo sapiens) (UniProt Q9NPH5); test: NOX4-dependent H2O2 signal modulators, primary screen, NOX inhibitor project, cell-based, HEK293-NOX4, tetracycline-induced, Amplex Red fluorescence (AID 1160); settings: 45 min, higher = more signal, called active from +8 up or from −8 down
Sequence of NADPH oxidase 4 (Homo sapiens) (Q9NPH5 whole entry, looked up): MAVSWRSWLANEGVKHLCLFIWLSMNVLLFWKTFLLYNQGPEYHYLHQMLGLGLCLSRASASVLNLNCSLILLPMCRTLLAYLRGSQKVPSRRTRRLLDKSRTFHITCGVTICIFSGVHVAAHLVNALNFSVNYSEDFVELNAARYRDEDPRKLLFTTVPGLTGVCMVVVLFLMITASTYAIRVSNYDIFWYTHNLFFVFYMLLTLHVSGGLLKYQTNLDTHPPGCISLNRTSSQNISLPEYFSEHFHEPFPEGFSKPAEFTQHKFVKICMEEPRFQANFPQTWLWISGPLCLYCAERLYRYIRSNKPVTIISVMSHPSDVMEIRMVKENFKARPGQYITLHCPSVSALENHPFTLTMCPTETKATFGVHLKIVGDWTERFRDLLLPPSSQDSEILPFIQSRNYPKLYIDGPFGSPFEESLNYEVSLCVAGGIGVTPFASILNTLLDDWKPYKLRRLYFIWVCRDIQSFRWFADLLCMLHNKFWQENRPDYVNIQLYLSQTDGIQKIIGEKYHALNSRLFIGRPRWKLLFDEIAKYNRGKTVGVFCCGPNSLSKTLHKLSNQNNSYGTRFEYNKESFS

[20] = target: NADPH oxidase 5 (Homo sapiens) (UniProt Q96PH1); test: NOX5-dependent H2O2 signal modulators, primary screen, NOX inhibitor project, cell-based, HEK293-NOX5, Amplex Red fluorescence (AID 1161); settings: HEK293-NOX5, ionomycin, 45 min, higher = more signal
Sequence of NADPH oxidase 5 (Homo sapiens) (Q96PH1 whole entry, looked up): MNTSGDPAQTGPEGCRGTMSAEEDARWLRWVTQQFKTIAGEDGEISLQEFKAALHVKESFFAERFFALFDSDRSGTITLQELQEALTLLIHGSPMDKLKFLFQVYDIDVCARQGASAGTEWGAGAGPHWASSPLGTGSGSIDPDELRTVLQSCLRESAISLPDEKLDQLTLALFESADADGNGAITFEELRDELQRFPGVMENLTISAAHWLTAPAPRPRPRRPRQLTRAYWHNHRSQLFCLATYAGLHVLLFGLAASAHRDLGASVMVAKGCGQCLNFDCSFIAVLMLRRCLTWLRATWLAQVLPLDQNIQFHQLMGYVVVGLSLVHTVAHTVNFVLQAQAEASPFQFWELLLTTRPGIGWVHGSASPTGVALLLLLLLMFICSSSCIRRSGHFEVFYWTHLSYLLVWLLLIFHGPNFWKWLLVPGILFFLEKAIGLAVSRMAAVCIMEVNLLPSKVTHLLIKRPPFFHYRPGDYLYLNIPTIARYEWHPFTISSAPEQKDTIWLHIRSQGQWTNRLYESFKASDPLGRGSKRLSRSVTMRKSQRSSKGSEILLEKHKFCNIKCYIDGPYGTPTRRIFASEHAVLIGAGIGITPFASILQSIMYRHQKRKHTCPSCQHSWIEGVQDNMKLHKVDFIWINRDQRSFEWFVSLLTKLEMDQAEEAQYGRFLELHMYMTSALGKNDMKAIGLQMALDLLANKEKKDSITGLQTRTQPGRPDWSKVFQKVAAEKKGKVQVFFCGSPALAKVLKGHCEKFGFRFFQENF

Compound | composite z-score [1] | z-score [2] | z-score [3] | z-score [4] | z-score [5] | composite z-score [6] | composite z-score [7] | composite z-score (Torsin-1A (Homo sapiens) [8]) | composite z-score (Torsin-1A (Homo sapiens) [9]) | composite z-score [10] | z-score [11] | composite z-score [12] | z-score [13] | z-score [14] | z-score [15] | z-score [16] | z-score [17] | z-score [18] | z-score [19] | z-score [20]
COC(=O)[C@@]1(Cc2ccc(F)cc2)[C@H]2c3cc(C(=O)N(C)C)n(Cc4ccc(O)c(OC)c4)c3C[C@H]2CN1C(=O)c1ccccc1 | 0.128 | -2.65 (inactive) | -1.24 (inactive) | 0.387 (inactive) | 0.0711 (inactive) | 0.575 | -0.108 | 0.198 | 0.484 | -0.556 | -1.45 (inactive) | 0.681 | 3.77 (inactive) | -0.164 (inactive) | 1.74 (inactive) | -1.74 (inactive) | 2 | -2.68 (inactive) | -5.32 (inactive) | -1.16
O=C1C2C=CC(C(O)c3ccc4c(c3)OCO4)N(Nc3ccccc3)C2C(=O)N1c1ccccc1 (stereo not given) | 0.096 | -0.924 (inactive) | -0.648 (inactive) | 0.44 (inactive) | 0.993 (inactive) | 1.52 | 0.143 | -0.277 | 0.426 | 0.0743 | -1.27 (inactive) | 0.065 | 0.805 (inactive) | 0.384 (inactive) | 1.15 (inactive) | 1.39 (inactive) | -0.777 | -0.279 (inactive) | 0.756 (inactive) | -1.12
C=CCNC(=O)[C@H]1[C@@H]2C(=O)O[C@@H](c3ccccc3)[C@@H](c3ccccc3)N2[C@@H](c2ccc(OCCO)cc2)[C@]12C(=O)Nc1ccc(C#CCNC(N)=O)cc12 | 0.314 | -0.384 (inactive) | -0.78 (inactive) | 0.559 (inactive) | 0.123 (inactive) | 0.756 | 0.0857 | 0.207 | 0.125 | 1.61 | -0.0661 (inactive) | 0.0809 | 2.59 (inactive) | 1.36 (inactive) | 1.42 (inactive) | 0.563 (inactive) | 0.326 | 1.91 (inactive) | 0.286 (inactive) | -0.621
CO[C@H]1O[C@H](CO)[C@@H](OC(=O)Nc2ccc(C#N)cc2)[C@@H]2OC(=O)[C@H](Cc3cccc(Br)c3)C/C=C/C[C@@H](Cc3cccc(Br)c3)C(=O)O[C@@H]12 | 0.563 | -3.82 (inactive) | -1.36 (inactive) | -0.602 (inactive) | -0.404 (inactive) | 0.336 | -0.0327 | 0.185 | -0.163 | 1.34 | 0.766 (inactive) | 0.941 | 1.52 (inactive) | -0.178 (inactive) | 0.842 (inactive) | 0.558 (inactive) | -0.257 | -1.59 (inactive) | 0.311 (inactive) | -0.214
COC(=O)C(CC#Cc1ccc2c(c1)[C@]1(C(=O)N2)[C@H](c2ccc(O)cc2)N2[C@H](c3ccccc3)[C@H](c3ccccc3)OC(=O)[C@H]2[C@@H]1C(=O)N1CCCCCCC1)C(=O)OC | 0.851 | -3.72 (inactive) | -1.77 (inactive) | -0.0515 (inactive) | -0.507 (inactive) | 1.26 | 1.36 | 0.78 | 0.592 | 0.777 | 1.11 (inactive) | 1.69 | 0.53 (inactive) | -1.11 (inactive) | -0.677 (inactive) | -2.43 (inactive) | 3.01 | 0.953 (inactive) | 0.181 (inactive) | 1.63
Cc1cccc([C@H]2C[C@H]3C(Br)=C[C@@H]2C(=O)[C@]32CO2)c1 | -0.258 | -0.687 (inactive) | 0.185 (inactive) | 0.854 (inactive) | 2.63 (inactive) | -0.221 | -0.239 | 0.397 | -1.21 | -0.198 | -0.227 (inactive) | -0.147 | 0.969 (inactive) | 0.323 (inactive) | 0.463 (inactive) | 0.06 (inactive) | 0.209 | 0.7 (inactive) | -0.00866 (inactive) | -0.854
COC(=O)C1N=C(c2ccc(OCCCO)cc2)N(c2ccccc2)O1 (stereo not given) | 0.924 | 0.255 (inactive) | -0.787 (inactive) | 0.353 (inactive) | 0.0512 (inactive) | 0.562 | 0.308 | 0.654 | 0.328 | 0.664 | 0.336 (inactive) | 0.103 | 24.9 (active) | 7.38 (inactive) | 1.02 (inactive) | 1.04 (inactive) | 0.417 | 0.943 (inactive) | 0.392 (inactive) | -0.0493
CO[C@H]1O[C@H](CO)[C@@H](OC(=O)CCc2ccccc2)[C@H](OC(=O)c2cc3ccccc3[nH]2)[C@H]1OC(=O)c1cc2ccccc2[nH]1 | 0.156 | -5.71 (inactive) | -1.99 (inactive) | -1.28 (inactive) | -1.2 (inactive) | -0.0944 | 0.0391 | 0.71 | 0.913 | 0.832 | 2.71 (inactive) | -0.162 | 2.39 (inactive) | 0.923 (inactive) | -2.27 (inactive) | 1.1 (inactive) | 2.17 | -0.601 (inactive) | 0.0901 (inactive) | 0.855
CN1C(=O)C2C=CC(C(O)c3ccc(I)cc3)N(Nc3ccccc3)C2C1=O (stereo not given) | 0.377 | 0.134 (inactive) | -0.507 (inactive) | 1.77 (inactive) | 1.34 (inactive) | 1.76 | -0.0209 | 0.338 | 0.696 | -0.0996 | -1.97 (inactive) | 0.195 | 1.9 (inactive) | 1.27 (inactive) | 1.04 (inactive) | 1.12 (inactive) | -0.919 | -0.874 (inactive) | -5.01 (inactive) | -4.14
O=C1C[C@@](C(=O)NCc2ccccc2)(c2ccc([N+](=O)[O-])cc2)[C@@H](c2ccc(CO)cc2I)N1CC12CC3CC(CC(C3)C1)C2 | 0.77 | -5.74 (inactive) | -1.67 (inactive) | -0.709 (inactive) | -0.038 (inactive) | 0.0117 | -0.246 | 0.585 | 0.825 | 2.06 | 0.832 (inactive) | -0.641 | 8.97 (active) | 1.41 (inactive) | 2.53 (inactive) | 0.301 (inactive) | 2.5 | -1.38 (inactive) | -4.29 (inactive) | -3.82
COc1ccc(C(O)C2C=CC3C(=O)N(c4ccccc4)C(=O)C3N2Nc2ccccc2F)cc1 (stereo not given) | 0.0178 | -0.0475 (inactive) | -0.749 (inactive) | -0.228 (inactive) | 0.604 (inactive) | 0.316 | 1.52 | 0.216 | 0.732 | 0.379 | -1.19 (inactive) | 0.167 | 4.67 (inactive) | 1.33 (inactive) | 0.0183 (inactive) | 0.635 (inactive) | -0.331 | -1.34 (inactive) | -3.63 (inactive) | -1.7
COCCOC(=O)N1C(=O)[C@@]2(c3cc(C#CCCO)ccc31)[C@H](C(=O)N1CCCCCCC1)[C@H]1C(=O)O[C@H](c3ccccc3)[C@H](c3ccccc3)N1[C@@H]2c1ccccc1OCCO | 0.985 | -2.07 (inactive) | 0.893 (inactive) | 0.0655 (inactive) | -0.823 (inactive) | 2.6 | 1.3 | 1.22 | 1.62 | 1.68 | -0.82 (inactive) | 2.52 | 0.56 (inactive) | 0.654 (inactive) | 0.0531 (inactive) | 0.336 (inactive) | -0.319 | 1.96 (inactive) | 0.843 (inactive) | 1.73
